Compound activity: PubChem, several laboratories
M1 antagonist: blocks the rat M1 muscarinic receptor response to acetylcholine; P08482; CHO-M1 cells, Fluo-4 calcium, ACh EC80 antagonist mode; stronger effect = lower value; B-score at 10 µM; 64,000 compounds, 3.4% hits; AID 628;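 active = calcium fluorescence response, raw or row-and-column corrected B-score, differing from the plate sample mean either way at a set confidence level, mostly lower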
Target sequence (P08482 whole entry, looked up): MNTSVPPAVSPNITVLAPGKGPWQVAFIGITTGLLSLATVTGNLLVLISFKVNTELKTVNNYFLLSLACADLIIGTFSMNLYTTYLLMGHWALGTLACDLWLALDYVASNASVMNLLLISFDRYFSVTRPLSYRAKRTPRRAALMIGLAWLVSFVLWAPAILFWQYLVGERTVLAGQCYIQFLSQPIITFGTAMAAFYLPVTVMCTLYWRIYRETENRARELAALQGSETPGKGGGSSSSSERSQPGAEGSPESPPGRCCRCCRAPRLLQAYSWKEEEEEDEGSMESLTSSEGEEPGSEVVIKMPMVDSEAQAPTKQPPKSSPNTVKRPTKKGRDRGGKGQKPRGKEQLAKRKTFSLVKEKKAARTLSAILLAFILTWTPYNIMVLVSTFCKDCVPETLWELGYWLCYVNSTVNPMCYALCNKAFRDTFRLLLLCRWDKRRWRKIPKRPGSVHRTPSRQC
Abs 340nm: compounds absorbing at 340 nm | compound absorbance at 340 nm, fold over control | fold change at 10 µM | 65,000 tested, under 10 active | AID 708;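 active = at 10 µM dose, initial 340 nm absorbance at least 2 fold that of control wells; inactive = change under 2 fold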;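 note: initial absorbance extrapolated from kinetic A340 decline of NADH oxidation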
NADH coupling: blocks coupling enzymes of NAD/NADH assays | coupled PK/LDH NADH assays, four targets | IC50, µM (highest dose often 10 µM) | 65,000 compounds, 0.02% hits | AID 774;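 active = single-dose screening hits from any of four coupled enzyme assays that gave an IC50 when retested across doses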;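 note: the DPM-DC format reads NADH fluorescence rather than 340 nm absorbance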
Autofluor 339: intrinsic fluorescence of library compounds, ex339/em460 – biochemical, MLSMR library, data from DPM-DC assay, artefact control, profiling panel | AID 709 | 65,000 compounds, 5.5% hits | compound autofluorescence, ex339/em460 nm, NADH buffer; stronger effect = higher value; 1 = no-compound wells, NADH background | fluorescence fold increase at 10 µM;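 active = at 10 µM, mean starting fluorescence two-fold or more over control wells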;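 note: signal is the first read of a kinetic run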
mHtt clearance: compounds clearing mutant huntingtin protein. inhibition, % at 1.5 µM. 47,000 compounds, 0.42% hits. HeLa Exon1htt(103Q)mCFP, aggregate imaging; zero = plate's median compound well;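 active = inhibition of aggregate fluorescence above about 70%, also judged a hit by eye on the cell image, limit read from the data, passing the limit was not always enough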;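 note: cells exposed to compound for three days before fixation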
M1 agonist: agonists of M1 muscarinic receptor; CHO-M1 cells, Fluo-4 calcium fluorescence, agonist mode; stronger effect = higher value; B-score at 10 µM; 64,000 compounds, 3% hits;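 active = fluorescence rise, raw or as B-score row- and column-corrected plate score, outside the 99.7% band of its plate's samples, either direction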
Numbers stand for hits; . = inactive; / = no result given. Only some compounds are listed: those with a hit (about 9.3% of all), similar ones and a draw of the others.

SMILES | M1 antagonist | Abs 340nm | NADH coupling | Autofluor 339 | mHtt clearance | M1 agonist
CC1CCCN(C(=O)Nc2cccc(NC(=O)N3CCCC(C)C3C)c2)C1C (configuration not stated) | . | . | . | . | / | .
COc1cc(NC(=O)c2cc(-c3ccco3)on2)c(OC)cc1Cl | . | . | . | 4.59 | . | .
COc1nc(-c2ccccc2)ccc1-c1noc(-c2cccnc2)n1 | . | . | . | 3.55 | . | .
Cc1cc2n(n1)C(c1c[nH]c3ccccc13)Nc1ccccc1-2 (configuration not stated) | . | . | . | 2.35 | / | .
CN(C)c1ccc2c(O)cc(=O)n(C)c2c1 | . | . | . | 2.27 | / | .
Cc1cc(N2CCC(C)CC2)n2ncc(-c3ccccc3)c2n1 | . | . | . | 3.02 | / | .
CCCc1cc(N2CCN(c3ccccn3)CC2)n2nc(C)c(-c3ccccc3)c2n1 | . | . | . | 2.84 | / | .
Brc1ccc(-c2cn3cccnc3n2)cc1 | . | . | . | 3.41 | . | .
C=CCc1ccccc1OCC(O)CN1CCN(c2ccc(C)cc2)CC1 (configuration not stated) | . | . | . | . | . | .
CCOC(=O)N1CCC(NC(=O)c2cnn3cccnc23)CC1 | . | . | . | 2.15 | . | .
COCCn1nnnc1C(c1cc2cc(OC)ccc2[nH]c1=O)N1CCC(Cc2ccccc2)CC1 (configuration not stated) | . | . | . | 2.1 | . | .
Cc1ccc(-c2cc(-c3ccccc3)c3c(N)c(S(C)(=O)=O)sc3n2)cc1 | / | / | / | / | . | /
COC(=O)c1sc2cnccc2c1N | . | . | . | 5.06 | / | .
COC(=O)c1[nH]c2ccc(C)cc2c1NC(=O)CN1CCN(Cc2ccccc2)CC1 | . | . | . | 2.92 | . | .
CC1C/C(=N\NC(=S)NC(C)C)CC(C)(C)C1 (configuration not stated) | / | / | / | / | . | /
COc1ccc(-c2cc3ccccc3oc2=O)cc1NC(=O)c1ccc(Br)o1 | . | . | . | 3.84 | . | .
CCOC(=O)C1=C(N2CCCCC2)c2cc3c(n2C1=O)CCCC3 | . | . | . | . | . | .
COc1ccc2cc(C(=O)NC3CCCCC3)c(=O)oc2c1 | . | . | . | 3.51 | . | .
COc1cc(OC)c(OC)cc1/C=N/n1c(C)nnc1C | . | . | . | 2.16 | . | .
Cc1nc2ccccn2c1C(=O)NCCCN1CCOCC1 | . | . | . | . | . | .
CC(C)C(=O)Nc1cccc(C(=O)Nc2nccs2)c1 | . | . | . | . | . | .
CCCCC(=O)Nc1ccc(C(=O)N2CCN(C)CC2)cc1 | . | . | . | . | . | .
CCOC(=O)C1C(=O)NC(SCC(=O)OC)=C(C#N)C1c1ccccc1OCC (configuration not stated) | . | . | . | . | / | .
CCOC(=O)Cc1c(C)c2c(O)cc(O)cc2oc1=O | . | . | . | 2.43 | / | .
COC(=O)c1[nH]c2ccc(C)cc2c1NC(=O)CN1CCN(c2ccccc2)CC1 | . | . | . | 2.13 | / | .
SMILES | M1 antagonist | Abs 340nm | NADH coupling | Autofluor 339 | mHtt clearance | M1 agonist
Cc1cc2n(n1)C(c1ccco1)Nc1ccccc1-2 (configuration not stated) | . | . | . | . | / | .
CC(C)(C)C(=O)Cn1c(=O)n(CC2CCCO2)c(=O)c2ccccc21 (configuration not stated) | . | . | . | . | / | .
Cc1cc2nc(-c3ccc(SCC(=O)N4CCOCC4)nc3)[nH]c2cc1C | . | . | . | 2.18 | . | 11.7
CC1(C)CNC(=O)c2sc(N3CCOCC3)nc2C1 | . | . | . | . | / | .
Cc1cccc(C2Nc3ccccc3C(=O)N2c2ccccc2)n1 (configuration not stated) | . | . | . | 2.16 | / | .
Cc1cccc(NC(=O)c2cc3n(n2)C(C(F)(F)F)CC(c2ccc4c(c2)OCO4)N3)c1 (configuration not stated) | . | . | . | . | . | .
COc1ccc(C2C3=C(CC(C)(C)CC3=O)Nc3n[nH]c(C)c32)cc1 (configuration not stated) | . | . | . | 2.29 | / | .
Cc1ccc(-c2nn3c(C)nnc3s2)cc1NC(=O)c1ccc(-c2ccc(Cl)cc2Cl)o1 | . | . | . | 3.7 | / | .
COCC(=O)Nc1ccc(-c2cn3cccnc3n2)cc1 | . | . | . | 5.24 | / | .
O=C1c2ccccc2NC(c2ccccc2)N1c1ccc(O)cc1 (configuration not stated) | . | . | . | . | . | .
COc1ccc2cc(CCNC(=O)C(C)(C)C)c(=O)[nH]c2c1 | . | . | . | . | / | .
Cc1c(C(=O)Nc2nccs2)sc2nc(-c3cccs3)cc(C(F)(F)F)c12 | / | / | / | / | . | /
O=c1[nH]c(CN2CCN(CCO)CC2)nc2ccccc12 | . | . | . | . | 76.6 | .
